Measurements: ChEMBL document CHEMBL4513216, “Probing the Open Global Health Chemical Diversity Library for Multistage-Active Starting Points for Next-Generation Antimalarials” (ACS Infect Dis, 2020)
The campaign covered roughly 69,000 compounds. About 8,600 (12%) showed an effect of 50% or more. What follows is part of a selection rich in strong results, with near analogues and random picks from the rest.

Each compound was assayed on Plasmodium berghei (assay: Screen against P. berghei liver stage (PbLuc), transformed with Luciferase, at 10uM). Details: tested at 10 uM.
Type: functional, HepG2

SMILES | INHIBITION
CCc1nc(NC2CCN(CC(=O)NC3CC3)CC2)c2cnn(C)c2n1 | 21.8%
Cn1ncc2c1NC(=O)CC2c1cc(Cl)ccc1F (stereo not given) | 8.49%
CC(C)c1ccc(OCCNC(=O)N2CCS(=O)(=O)CC2)cc1 | -12.21%
COc1ccccc1CNC(=O)CS(=O)(=O)Cc1ccccc1 | 29.8%
Cn1cc(CN2CCOC(Cc3cccc(F)c3)C2)cn1 (stereo not given) | 36.8%
CCC[C@H]1CN(S(=O)(=O)c2cc(C)ccc2C)C[C@@H]1N | 57.2%
Cc1ccccc1-n1cnc(Cl)c1C(=O)O | 24.4%
Cc1nnc(N2CCCC3(CN(c4cccc(F)c4)CCO3)C2)o1 (stereo not given) | 33%
CN1CCCC(c2nccnc2-c2cccc(C(F)(F)F)c2)C1 (stereo not given) | 19.64%
Cn1cc(CC2CC(=O)N(Cc3ccc(Cl)cc3)C2=O)cn1 (stereo not given) | 8.12%
COc1ccc(CCNC(=O)C2CCC(Cn3cnnn3)CC2)cc1 (stereo not given) | 22.9%
CC(C)OCc1ncn2c1CN(Cc1nccs1)CCC2 | 46.2%
O=C(Cc1cccs1)NCc1ccnc(OC2CCOCC2)c1 | -32.8%
Cc1ccnc(N2CCC(OCCN3CCCCC3)C2)n1 (stereo not given) | 48.9%
Cc1nc(CN2CCO[C@@H]3CN(Cc4nccs4)C[C@@H]3C2)cs1 | 3.69%
CCn1ncnc1CN1CCc2[nH]cnc2C1CCc1ccccc1 (stereo not given) | 1.94%
Cc1cc(N(C)CCn2ccnc2C)n2nccc2n1 | 48.1%
CCn1cc(NC(=O)NCc2ccc3c(c2)OCCO3)cn1 | 33%
COc1cccc(CNC(C)c2ccc(-n3ccnc3)cc2)c1O (stereo not given) | 43.4%
Cc1ccc2cc(C(=O)N3CCC(Nc4cccnn4)CC3)[nH]c2c1 | 21.6%
CCCC(N)CNS(=O)(=O)Cc1cccc(C#N)c1 (stereo not given) | 39.3%
C[C@@H]1CN(Cc2cc(C3CCCCC3)no2)CC[C@]1(C)O | 61.1%
O=C(c1cocn1)N1CCC2(CC1)COC(COCc1ccccn1)C2 (stereo not given) | 8.03%
COc1cc(C)cc(OC)c1C(C(=O)O)N(C)Cc1c(C)nn(C)c1C (stereo not given) | 9.56%
Clc1ccccc1-c1nnc(CN2CCCC2Cn2cncn2)o1 (stereo not given) | 27.4%

SMILES | INHIBITION
Cc1cnccc1CN1CC[C@@](C)(O)[C@H](Oc2ccccc2)C1 | 39.2%
CCc1ncc2c(n1)CN(CC(=O)Nc1cc(C)no1)CC2 | -25.8%
COc1c(CNCc2ccc(C(=O)N3CCCC3)cc2)c(C)nn1C | 64.9%
CC1CN(CC2CCCC2)CCN1c1ccc2nncn2n1 (stereo not given) | 82.6%
CCCc1cncnc1N1CCC(NCCc2nc(O)cc(O)n2)CC1 | 8.23%
O=C(CCN1CCCC1)Nc1c2c(cc3c1CCC3)CCC2 | 6.29%
O=C1CN(CC2CC2)Cc2nc(NCc3ccccc3)sc21 | 29.3%
COc1c(C2CC(=O)Nc3[nH]ncc32)cc2c(c1OC)OCO2 (stereo not given) | 7.38%
Cc1nccc(C(=O)NC(COCC(C)C)c2ccco2)n1 (stereo not given) | -19.4%
Cc1noc(C)c1CN1CC[C@H]2[C@@H]1CCC(=O)N2CC1CCOCC1 | 6.67%
Cc1noc(NC(=O)CCNC(=O)c2ccc(Br)cc2)n1 | 14.1%
Cc1c(CS(C)(=O)=O)cccc1NCCCC1CCCC1 | 74.8%
CCc1cc(O)nc(C2CCCN2C(=O)c2cc(C)no2)n1 (stereo not given) | 26.9%
CS(=O)(=O)N1CCCC(Cc2cnc(Br)cn2)CC1 (stereo not given) | 37.8%
NS(=O)(=O)CCNC(=O)c1ccc(-c2ccc(F)cc2)cc1F | -33.2%
Cc1ccoc1C(=O)NC1CCN(C(=O)Nc2ccccn2)CC1 | -31.8%
Cc1nc(C(=O)N2CCCC(c3cc(C(F)(F)F)[nH]n3)C2)c[nH]1 (stereo not given) | 33.8%
COC(=O)c1ccc(CN2CCC(c3n[nH]c(C)n3)CC2)s1 | 16.3%
COCc1cc(NCc2ccccc2OC)ncn1 | 12.6%
CC(=O)NC1CCN(c2ccnc(C3CCNCC3)c2)CC1 | 2.55%
COCC(NC(=O)c1ccc[nH]1)c1cccc(C(F)(F)F)c1 (stereo not given) | 51.3%
CCOc1ccc2oc(-c3cnn(C)c3C)c(O)c(=O)c2c1 | 0.207%
COc1cccc(NC(=O)NCC(O)c2ccc(F)cc2F)c1 (stereo not given) | -3.7%
c1cncc(-c2nnc([C@H]3CCN(CC4CC4)C3)o2)c1 | 67.8%
Cn1c(NCc2ccc(C(N)=O)cc2)nc2cc(Cl)ccc21 | 10.7%

SMILES | INHIBITION
Clc1ccc(C2NCCc3cc4c(cc32)OCCO4)cc1 (stereo not given) | 45.6%
Cc1nn(C)c2nc3c(c(C(=O)/N=c4\[nH]nc(C(C)C)s4)c12)CCC3 | 7.83%
Cc1cc2n(n1)CC(CNCc1ccc(Oc3ccccc3)nc1)CN2 (stereo not given) | 21.55%
O=C(CN1CCOC(Cn2cccn2)C1)Nc1nccs1 (stereo not given) | 53.3%
CNC(=O)[C@@H](c1ccccc1OC)N1CCC[C@H]1C(=O)N1CCC1 | -37.8%
Cc1ccc(C(=O)N(C)Cc2ccc(Br)o2)c(=O)[nH]1 | 38.6%
Cc1cnn(CC2CCCN2C(=O)c2cc(C)nc3[nH]nc(C)c23)c1 (stereo not given) | -37.7%
Cc1nc(N2CCCOC(Cn3cccn3)C2)c2sccc2n1 (stereo not given) | 65.7%
FC(F)(F)COCCN1CCN(c2ccc3nncn3n2)CC1 | 38.8%
CN(CC(C)(CO)CO)C(=O)Nc1cc(F)cc(F)c1 | 18.9%
CC(C)Nc1cccc(CNC(=O)N2CCC(N3CC=CC3)C2)c1 (stereo not given) | 19.4%
CN(C)C(=O)NC[C@@H]1OC[C@H]2CN(Cc3cccc(F)c3)CC[C@H]21 | 69.6%
COCCN1CC(C(=O)N(CCN(C)C)Cc2ccc(C)s2)CC1=O (stereo not given) | 38.3%
Cn1ccnc1CN1CCCCC1Cn1cccn1 (stereo not given) | 59.7%
CCOc1ccc(NC(=O)N2CCOC(C(N)=O)C2)cc1C (stereo not given) | -5.08%
N#Cc1ccccc1OCCN1CCCCC1Cn1cncn1 (stereo not given) | 6.56%
COCCNc1ccccc1CNC(=O)NCc1ccc(C)s1 | 64.1%
CCCSc1nn(CCCN(C)C)c2nc3sc(C)c(CC)c3c(=O)n12 | 11.6%
COc1ccccc1OC1CN(c2ccncc2)C1 | 38.8%
NC(=O)c1cc(C2CCCN(Cc3ccc4c(c3)OCCO4)C2)n[nH]1 (stereo not given) | 11.8%
CCc1noc(CN2CCC(C(=O)Nc3cnn(CC)c3)CC2)n1 | 5.9%
Cc1nc(-c2ccsc2)ccc1C(=O)NCCN1CCOCC1 | 48.1%
Cc1nn(C)cc1CN1CCCC(n2c(=O)oc3ccccc32)C1 (stereo not given) | 43.35%
O=C1COC2(CCN(Cc3ccoc3)CC2)CN1 | -0.813%
O=C(c1ccc[nH]1)N1CCC2(CC1)CC(Oc1cccnc1)CO2 (stereo not given) | 22.5%

SMILES | INHIBITION
Cn1ncc(N2CCOC(CCNC(=O)N3CCCCC3)C2)cc1=O (stereo not given) | 47.4%
CCN1CCN(C(=O)NCc2cccc(-c3cnn(C)c3)c2)CC1 | 50.1%
c1csc(CN2CCCn3nnc(COCC4CC4)c3C2)n1 | 15.8%
Cc1ccc(O)c(CNC2CCCN(Cc3noc(C4CC4)n3)C2)n1 (stereo not given) | 15.3%
CCCN1CCN(Cc2cccc(OCC(N)=O)c2)[C@H]2CS(=O)(=O)C[C@H]21 | 36.8%
CC(C)Sc1ccc(C(C)NC(=O)CNS(C)(=O)=O)cc1 (stereo not given) | 38%
COCC(C)NC(=O)c1cc(C)n(-c2cccc(OC)c2)c1C (stereo not given) | 35.9%
CC(=O)Nc1nc(CNc2ccccc2CCC(F)(F)F)cs1 | 42.6%
COCc1cc(O)nc(C2CCCN(Cc3ccc(F)cc3)C2)n1 (stereo not given) | 39.7%
COc1ccc(CNC(=O)CCc2nnc3ccccn3c2=O)cc1 | 25.3%
COC(=O)c1cccc(C2CNCCN2C)c1 (stereo not given) | 32.7%
Cc1nc(CCN2CCC(Oc3ccccc3F)CC2)c(C)s1 | 82.4%
Cn1cnc2c1CCN(Cc1nc(COc3ccc(F)cc3)no1)C2 | 53.8%
O=C(c1ccccc1)N1CCCn2c(CN3CCCCC3)nnc2C1 | 50.9%
COc1ccc(-n2cc3[nH]c(=O)[nH]n3c2=O)cc1 | 3.68%
CC1=Nc2c(c(=O)[nH]n2C(C)C)C(c2cccc(OC(F)F)c2)S1 (stereo not given) | -28.4%
Cn1cc(CNCC2Cn3nnc(-c4ccccc4)c3CO2)cn1 (stereo not given) | 62%
CC(C)(C)c1nnc(CN2CCOC(Cn3cccn3)C2)o1 (stereo not given) | 59.7%
Cc1cc(N2CCCC2c2nnc3n2CCCCC3)nc(N)n1 (stereo not given) | 63.6%
COc1cccc(-n2cc(-c3ccnc(N[C@@H](CO)C(C)C)n3)cn2)c1 | -95.7%
Cc1nc(-c2ccccc2)n(CC(=O)NC2CCCCC2)n1 | 37.4%
Cc1ccc(CNC(=O)CN2C=Nc3ccccc3S2(=O)=O)s1 | 22.3%
Cc1cnn(CC2CCCN2Cc2nccn2C)c1 (stereo not given) | 41.2%
COc1ccc(CC2CN(C(=O)c3coc(C)n3)CCO2)cc1 (stereo not given) | 9.05%
COCC(=O)N(C)Cc1nc(N(C)C)ncc1-c1ccncc1 | -3.53%
